Screening data (PubChem BioAssay)
Hits are enriched below; roughly 5.6% of the tested compounds scored in any of these assays.
PHOSPHO1 block = PHOSPHO1 (human) inhibition | recombinant PHOSPHO1, absorbance phosphatase assay | Q8TCT1 | 1.1% of 290,000 active | inhibition, % at 13.3 µM; in the data active = inhibition above about 60%
Target sequence (Q8TCT1 whole entry, looked up): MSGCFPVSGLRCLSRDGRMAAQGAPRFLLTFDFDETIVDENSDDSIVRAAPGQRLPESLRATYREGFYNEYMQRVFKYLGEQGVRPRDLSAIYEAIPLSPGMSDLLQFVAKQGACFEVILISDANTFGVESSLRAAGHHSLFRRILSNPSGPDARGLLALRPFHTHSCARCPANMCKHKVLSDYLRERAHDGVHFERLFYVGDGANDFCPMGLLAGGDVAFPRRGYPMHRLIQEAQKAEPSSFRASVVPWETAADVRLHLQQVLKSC
PfGluPho inh = PfG6PD (Plasmodium falciparum) enzyme inhibition | AID 504690 | inhibition, % at 20 µM | PfGluPho enzyme, NADPH resazurin-diaphorase fluorescence | 0.78% of 350,000 active;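 active = inhibition reaching at least a set limit at 20 µM in the primary screen, cut at about 59% in these data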
H9c2 protect = protects H9c2 cardiomyocytes from peroxide injury | H2O2 injury protection, ATPLite, 2 h | protection from H2O2 cell death, % at 20 µM | 0.63% of 360,000 active;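 active = compounds giving at least 50% protection of heart cells from peroxide-induced death in the single-dose screen, raw or plate-pattern-corrected value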
ALR H2O2 inh = blocks human ALR sulfhydryl oxidase activity. 3.8% of 290,000 active. purified ALR, DTT oxidation, H2O2 HRP-luminol luminescence. P55789. inhibition, % (test concentration not listed). AID 485317;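 active = mean replicate inhibition above about 79%, with every replicate also reaching it, limit read from the data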
Target sequence (P55789 whole entry, looked up): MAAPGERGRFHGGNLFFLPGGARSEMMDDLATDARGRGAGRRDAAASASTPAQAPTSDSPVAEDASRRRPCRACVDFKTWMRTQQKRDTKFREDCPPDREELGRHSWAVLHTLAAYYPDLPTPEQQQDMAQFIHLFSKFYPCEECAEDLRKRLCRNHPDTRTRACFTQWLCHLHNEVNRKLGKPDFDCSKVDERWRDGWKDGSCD
PfM18AAP inh-1 = blocks P. falciparum M18 aspartyl aminopeptidase. recombinant PfM18AAP, H-Glu-NHMec fluorogenic cleavage. inhibition, % at 7.35 µM. 1.2% of 290,000 active. AID 1822;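 active = inhibition above the campaign mean inhibition over all tested compounds plus 3 SD, cut at about 28% in these data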
PfM18AAP inh-2 = confirmation of Plasmodium falciparum M18 aspartyl aminopeptidase inhibitors; shares compounds with PfM18AAP inh-1; 28% of 2,400 active; inhibition, % at 7.35 µM; recombinant PfM18AAP, H-Glu-NHMec fluorogenic cleavage;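 active = mean inhibition over replicate wells above the hit cutoff set for the earlier primary screen, cut at about 29% in these data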
CTSL1 counter = Cathepsin L (human) inhibition, confirmation; shares compounds with PfM18AAP inh-1; AID 2178; 2,400 tested, under 10 active; purified cathepsin L1, Z-Leu-Arg-MCA fluorescence; inhibition, % at 5.96 µM;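 active = average inhibition across replicates above the hit cutoff set in the earlier primary screen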
Hits are given with their value; i = inactive; ? = inconclusive; nt = no result shown.

SMILES | PHOSPHO1 block | PfGluPho inh | H9c2 protect | ALR H2O2 inh | PfM18AAP inh-1 | PfM18AAP inh-2 | CTSL1 counter
COc1cccc(-c2noc(CCC(=O)NC3CCCC3)n2)c1 | i | i | i | i | i | nt | nt
O=C1NC(=O)/C(=C\c2ccc(N3CCOCC3)o2)N1 | i | i | i | i | 37 | i | i
CCOc1ccccc1Nc1nc(-c2sc(NC(=O)c3cccc(Cl)c3)nc2C)cs1 | i | i | i | i | i | nt | nt
O=C(NCc1n[nH]c(=S)n1-c1ccc(Br)cc1)c1cccs1 | i | i | i | i | 34 | i | i
O=C(NCCc1ccc(Cl)cc1)c1ccc(=O)[nH]c1 | i | i | i | i | i | nt | nt
CCCCCCn1c(SCC(=O)OC)nc2c1c(=O)[nH]c(=O)n2C | 83 | 78 | i | nt | 48 | i | i
Cc1ccc(C(=O)Nc2nnc(CC(=O)N/N=C/c3ccc(O)c(O)c3)s2)cc1 | i | i | i | i | 56 | 50 | i
CC1CCc2c(sc(NC(=O)CSc3ncn[nH]3)c2C#N)C1 (stereo not given) | i | i | i | i | i | nt | nt
Oc1ccc(/C=N/NC(=S)N/N=C/c2ccc(O)cc2)cc1 | i | i | i | nt | 34 | i | 19
CCn1c(-c2cc(-c3cc(C)ccc3C)nc3ccccc23)n[nH]c1=S | i | i | i | i | i | nt | nt
O=C(/C=C/c1ccc(O)c(O)c1)c1ccccc1O | i | i | i | 99.5 | 72.4 | 61.0 | i
COc1ccc(Cl)cc1C(=O)NNC(=O)COC(=O)CC(NC(C)=O)c1ccccc1 (stereo not given) | nt | i | i | i | nt | nt | nt
NNc1nc(-c2ccccc2)nc2sc3c(c12)CCCC3 | i | i | i | i | 32 | i | i
Cc1c(Cl)cccc1NC(=S)C(=C([O-])c1ccc(Cl)s1)[n+]1ccccc1 | nt | i | i | nt | nt | nt | nt
COc1cc(CC(=O)OCC(=O)NCCc2ccc(S(N)(=O)=O)cc2)cc(OC)c1OC | nt | i | i | nt | nt | nt | nt
CCOC(=O)c1ccc(-n2c(C)ccc2C)cc1 | i | i | i | i | i | nt | nt
C=CCn1c(SCC(=O)Nc2ccc(Br)cc2)nc(O)cc1=O | nt | i | i | nt | nt | nt | nt
Cc1cc(C(F)(F)F)cc(NNC(=O)NC(=O)c2c(F)cccc2Cl)n1 | i | i | i | nt | 42 | i | i
Cc1ccc(-n2c(SCC(=O)NC3CCS(=O)(=O)C3)nc3ccccc3c2=O)cc1C (stereo not given) | nt | i | i | i | nt | nt | nt
O=c1c(O)c(-c2ccc(O)c(O)c2)oc2cc(O)cc(O)c12 | i | i | 95 | 99 | 76 | 65 | i
COc1ccc(/C=N/NC(=O)c2ccc(Br)o2)cc1Cn1cc([N+](=O)[O-])cn1 | i | i | i | i | i | nt | nt
Cc1ccc(C2N(C)C(=O)c3ccccc3N2C)cc1 (stereo not given) | i | i | i | i | i | nt | nt
COc1ccc(N2CC(C(=O)Nc3ccncc3)CC2=O)cc1 (stereo not given) | i | i | i | i | i | nt | nt
COc1ccccc1N1CCN(Cc2cc3c(cc2[N+](=O)[O-])OCO3)CC1 | nt | i | i | nt | 31.8 | i | i
CC(C)N(C(C)C)S(=O)(=O)c1ccc(NN)nc1 | i | i | i | i | 38 | 37 | i
SMILES | PHOSPHO1 block | PfGluPho inh | H9c2 protect | ALR H2O2 inh | PfM18AAP inh-1 | PfM18AAP inh-2 | CTSL1 counter
O=C(c1ccc2c(c1)OCO2)C1CCCN(Cc2ccc(OC(F)F)cc2)C1 (stereo not given) | i | i | i | i | i | nt | nt
COC(=O)Nc1nc(Sc2ncc(C(F)(F)F)cc2Cl)n[nH]1 | i | i | i | i | 69 | 70 | i
Cc1ccc(NC(=O)COC(=O)C2(CC(=O)NC(C)C)CCCC2)cc1C | nt | i | i | i | nt | nt | nt
COc1cc(-c2c(C#N)c(N)nc3[nH]c(=S)[nH]c(=O)c23)ccc1O | i | i | i | 99 | 33 | i | i
O=C(O)c1ccccc1C(=O)Nc1cccc([N+](=O)[O-])c1 | i | i | i | i | i | nt | nt
Cc1ccc(S(=O)(=O)N2CCN(CC(=O)N/N=C\c3ccc(O)c(O)c3)CC2)cc1 | i | i | i | 99 | 48 | 40 | i
COc1ccc(S(=O)(=O)N2CCN(CC(=O)c3ccc(O)c(O)c3)CC2)cc1 | i | i | i | 99 | 72 | 41 | i
O=C(CNC(=O)c1cccs1)N/N=C/c1c(F)cccc1Cl | i | i | i | i | i | nt | nt
COc1cccc(NC(=O)CCS(=O)(=O)c2ccc(Br)cc2)c1 | i | i | i | i | i | nt | nt
CCOc1cccc(-c2nnc(SCC(=O)Nc3cc(OC)cc(OC)c3)n2N)c1 | i | i | i | i | i | nt | nt
CCC1CCCCN1CCCNC(=O)c1ccc2c(c1)NC(=O)CN2C (stereo not given) | i | i | i | i | 32.4 | i | i
CN=c1scc(-c2ccccc2F)n1/N=C/c1ccc[nH]1 | i | i | i | ? | i | nt | nt
CC(C(=O)N1CCN(C(=O)c2ccco2)CC1)N1C(=O)NC2(CCCCC2C)C1=O (stereo not given) | nt | i | i | i | nt | nt | nt
O=C(Nc1cccc(C(F)(F)F)c1)Nn1cnnc1 | i | i | i | i | 70 | 64 | i
CCCn1c(SCC(=O)Nc2ccccc2Cl)nc(O)cc1=O | nt | i | i | nt | nt | nt | nt
CC(C)CC1CC(C)(c2csc(NNC(=O)c3ccccc3)n2)OC1=O (stereo not given) | i | i | i | i | 33.2 | i | i
C[C@H](CO)N1C[C@H](C)[C@@H](CN(C)S(=O)(=O)c2cccc(F)c2)Oc2ncc(Br)cc2C1=O | nt | i | i | nt | nt | nt | nt
CCOC(=O)Nc1sc2nc(C)cc(C)c2c1-n1cccc1 | i | i | i | i | i | nt | nt
COc1ccc2cc(CN(Cc3ccco3)Cc3nnnn3C3CCCCC3)c(=O)[nH]c2c1 | i | i | i | i | 35 | i | i
Cc1ccc(N=C(NO)c2nonc2N)c(C)c1 | i | i | i | i | 34 | i | i
CCc1ccc(N2CSC3=C(C#N)C(c4cccs4)CC(=O)N3C2)cc1 (stereo not given) | 73 | 62 | i | i | 44 | i | i
O=C(CSc1nc(=O)n(CCCN2CCOCC2)c2c1CCCC2)Nc1cccc(F)c1 | nt | i | i | ? | nt | nt | nt
CC(=O)c1c(O)cc2c3c1OC(C)(C)C1CCC(C)(CC31)O2 (stereo not given) | nt | i | i | nt | nt | nt | nt
CC(C)C1NC(C(=O)O)Cc2c1[nH]c1ccccc21 (stereo not given) | i | i | i | i | 37 | 29 | i
CCn1ncc(C2=NOC(C(=O)NCc3ccccc3)C2)c1C (stereo not given) | i | i | i | i | i | nt | nt
SMILES | PHOSPHO1 block | PfGluPho inh | H9c2 protect | ALR H2O2 inh | PfM18AAP inh-1 | PfM18AAP inh-2 | CTSL1 counter
Cc1ccccc1OCC(=O)NNC(=O)C1CC(=O)N(c2ccc3c(c2)OCCO3)C1 (stereo not given) | nt | i | i | nt | nt | nt | nt
O=C(Nn1cnnc1)c1cc2c(s1)CCCCC2 | i | i | i | i | 53 | 55 | i
Cc1cccc(C(=O)Nc2ccc(C(=O)N/N=C/c3ccc(C)o3)cc2)c1 | i | i | i | i | 41.8 | i | i
CCOC(=O)Nc1cccc(C(=O)O)c1 | i | i | i | i | i | nt | nt
CCN(CC(=O)NCc1cccs1)C(=O)Cc1ccc(Cl)c(Cl)c1 | nt | i | i | i | nt | nt | nt
O=C(c1ccccc1)N1CCN(c2ccc([N+](=O)[O-])c(NCc3cccnc3)c2)CC1 | i | i | i | nt | 44 | i | i
